Data published in PubChem BioAssay (NCI).
Compounds without any hit were thinned out: in the full panel of roughly 83,000, 20% have a hit.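 Each cell line was grown in a 96-well plate and treated with one concentration of compound for 48 hours. Values below 10 were considered active.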 Values without a mark were called inactive. The source made the active and inactive calls.

tested on: OVCAR-8 ovarian; experiment: NCI-60 one-dose screen, 48 h (100 = growth as untreated, 0 = no growth, -100 = all killed); conditions: 10 µM unless noted

Row | SMILES | growth
1 | COc1cc2c3c(c4c5ccccc5[nH]c4c2c(OC)c1OC)C(=O)N(O)C3=O | 36.8%
2 | Cc1cc2nc3c4cc(O)ccc4n(CCN(C)C)c3nc2cc1C | -18.6% (active)
3 | Cc1csc(Nc2nc(-c3ccc(Cl)cc3)nc(C(Cl)(Cl)Cl)n2)n1 | 89.9%
4 | Cc1cc(C)nc(NC(N)=NCCc2ccccc2)n1 | 53.4%
5 | COc1cc(-c2c(C#N)c(-c3cccs3)nc3c2c(-c2ccccc2)nn3-c2ccccc2)ccc1O | 84.2%
6 | CN1CCN(c2ccc3nc(-c4[nH]ncc4Nc4ncnc5c4OCCCN5)[nH]c3c2)CC1 | 0.0729% (active)
7 | COC(=O)[C@]12CC[C@@H](C)[C@H](C)[C@@H]1C1=CC[C@@H]3[C@@]4(C)C[C@@H](O)[C@H](O)[C@@](C)(CO)C4=CC[C@@]3(C)[C@]1(C)CC2 | -22.9% (active)
8 | O=C(NO)c1ccc(Cn2c(=O)n(-c3ccccc3)c(=O)c3ccccc32)cc1 | -6.49% (active)
9 | COC(=O)[C@]12CC[C@@H](C)[C@H](C)[C@@H]1C1=CC(=O)[C@@H]3[C@@]4(C)C[C@@H](O)[C@H](O)[C@@]5(C)COC(=C45)C[C@@]3(C)[C@]1(C)CC2 | 61.4%
10 | Cn1cc(-c2csc(-c3cn(CCN)c4ccc(F)cc34)n2)c2cccnc21 | 72.1%
11 | CN(C)CCCCC(C(=O)CBr)(c1ccccc1)c1ccccc1 | 25.8%
12 | CC/C=C\C[C@H]1CC=C2C(=O)C=C[C@@H]2CC=CCCCC(=O)O[C@@H](CCCCC)CC=C2C(=O)C=C[C@@H]2CC=CCCCC(=O)O[C@@H](CCCCC)CC=C2C(=O)C=C[C@@H]2CC=CCCCC(=O)O[C@@H](CCCCC)CC=C2C(=O)C=C[C@@H]2CC=CCCCC(=O)O1 | -21.9% [7.9 µM] (active)
13 | Cc1ccc(N(CC(=O)Nc2ccc(S(=O)(=O)N3CCC(N4CCCC4)CC3)cc2)S(=O)(=O)c2ccc(Cl)cc2)cc1 | 55.2%
14 | Oc1ccc(Nc2ccccc2)cc1 | 96%
15 | CCCCCCCCNc1cccc2c1C(=O)c1ccccc1C2=O | 111%
16 | Cc1cc(N(CCCNc2ccnc3cc(Cl)ccc23)Cc2ccco2)nc(N2CCN(C)CC2)n1 | 55.4%

Row | SMILES | growth
17 | C=C1C(=O)O[C@H]2[C@H]1CC/C(Cn1cc(-c3ccc(OC)cc3)nn1)=C\CC[C@@]1(C)O[C@@H]21 | -51% (active)
18 | O=c1[nH]c2c3ccncc3cc(-c3cccc(Cl)c3)c2c2cnccc12 | 40.2%
19 | O=C1CNCCN1 | 103%
20 | COc1ccc(/C=C/C(=O)NCC(C)O)cc1 (stereo unspecified) | 97.9%
21 | O=C1Nc2ccccc2/C1=C/c1cn(CCCn2c3ccccc3c(=O)c3ccccc32)c2ccccc12 | 85%
22 | Cn1cc(-c2csc(-c3c[nH]c4ccc(F)cc34)n2)c2cccnc21 | 47.6%
23 | Cc1cc(Cl)nc(N(CCCNc2ccnc3cc(Cl)ccc23)Cc2ccco2)n1 | 14.5%
24 | COc1cc(/C=C/c2cc(/C=C/c3ccc(O)c(OC)c3)n(-c3ccc(Cl)cc3)c(=O)n2)ccc1O | 107%
25 | CC1(c2ccccc2)OC1C(=O)O (stereo unspecified) | 107%
26 | Oc1cccc2oc(=S)[nH]c12 | 112%
27 | Cc1ccc(NC2CC(=O)N(c3c(C)cc(C)cc3C)C2=O)c(C)c1 (stereo unspecified) | 107%
28 | CCc1nnc(NC(=O)c2ccoc2COc2ccccc2)s1 | 63.8%
29 | CC(C)(C)n1cc(-c2ccnc(NCCCNS(=O)(=O)c3ccc(Cl)cc3)c2)c(-c2cccc(F)c2)n1 | 84.7%
30 | COc1cc(/C=N/NC(=S)NNC(=S)NC2CCCCC2)cc(OC)c1OC | 97.8%
31 | Cc1cc(N(CCCNc2ccnc3cc(Cl)ccc23)Cc2ccco2)nc(Cl)n1 | 41.2%
